# In the library only some 11% were active in any assay of this set; here they are far more common.
# IMPase Li inh: qHTS Assay for Identifying the Cell-Membrane Permeable IMPase Inhibitors: Potentiation with Lithium; CHO-M1 cells, IP1 TR-FRET (IP-One), carbachol + lithium; Potency, µM (highest dose often 59.4 µM), without a hit: top-dose activity, negative = IMPase inhibition, usual class: inhibitors; 210,000 tested, 0.35% active; AID 1457, 2008;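 note: IP1 builds up when IMPase is blocked and the TR-FRET signal falls; potency is the fitted concentration of half-maximal effect; plate controls were basal vehicle for no effect and high inhibitor control for full effect; nearly all actives have a fitted effect of over 50% in size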
#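 CHO cells stably expressing M1 receptor (2000/well, cultured 16–30 h) treated 30 min at 37C with compound plus low lithium. Cytosolic IP1 by TR-FRET (665/620 ratio and 620 channel) after 10 min lysis; AC50 by Hill fit.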
# PNC assembly inh: High Content Assay for Compounds that inhibit the Assembly of the Perinucleolar Compartment; AID 2417, 2010; PC3M PTB-GFP, PNC prevalence imaging, 16 h; hits give low values; activity change (PNC), negative = inhibition, % at 10 µM; 140,000 tested, 3.1% active;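 active = readout at or below -70, meaning at least 70% loss of cells showing the perinucleolar compartment, a nuclear body marking cancer cells; inconclusive = readout between -30 and a set limit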;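 note: plate controls were DMSO wells for no effect and camptothecin positive control wells for full effect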
#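 Compounds are pinned in duplicate onto adhered PC3M cells stably expressing GFP-tagged PTB and incubated 16 h at 37 C. Cells are then fixed, nuclei stained with Hoechst, and PNC-positive cells counted.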
# HPGD inh: qHTS Assay for Inhibitors of HPGD (15-Hydroxyprostaglandin Dehydrogenase) | 15-hydroxyprostaglandin dehydrogenase [NAD(+)] (Homo sapiens), P15428 | Potency, µM, for inactives: top-dose activity change, negative = inhibition, most hits filed as inhibitors | 150,000 tested, 4.3% active | purified HPGD, NADH fluorescence kinetic, PGE2 substrate; active = well fitted inhibition curve with a large enough effect, not every such curve was filed as active; inconclusive = small, poorly fitted or top-dose-only effect, or another doubt; inactive = no such curve, though single readings can be large or run the other way; note: potency is the fitted concentration of half-maximal effect
# Target sequence (P15428 whole entry, looked up): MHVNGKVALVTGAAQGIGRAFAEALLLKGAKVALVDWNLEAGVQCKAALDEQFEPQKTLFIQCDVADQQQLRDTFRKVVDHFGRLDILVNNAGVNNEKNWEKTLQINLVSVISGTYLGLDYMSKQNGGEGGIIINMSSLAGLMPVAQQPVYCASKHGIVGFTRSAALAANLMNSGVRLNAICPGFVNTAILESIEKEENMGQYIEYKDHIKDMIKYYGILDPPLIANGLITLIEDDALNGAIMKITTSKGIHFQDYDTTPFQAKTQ
#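 20 nM HPGD preincubated 15 min at room temperature with compound in 50 mM Tris-HCl pH 8, 0.01% Tween 20. Started with 1 mM NAD+ and 30 uM prostaglandin E2; NADH fluorescence (360/450 nm) read 5 times over 30-s intervals, last minus first.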
# 12-hLO inh: qHTS Assay for Inhibitors of 12-hLO (12-human lipoxygenase) | Polyunsaturated fatty acid lipoxygenase ALOX12 (Homo sapiens), P18054 | purified 12-hLO, xylenol orange hydroperoxide absorbance | Potency, µM (top dose mostly 57.1 µM), for the others: at the highest dose activity change, negative = inhibition, most hits filed as inhibitors | 150,000 tested, 0.12% active; note: potency is the fitted concentration of half-maximal effect; nearly all actives have a fitted effect of over 55% in size
#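 Hydroperoxide output read as Fe(III)-xylenol orange absorbance, 573-to-405 nm ratio, after 30 min reaction with 40 uM arachidonic acid. Enzyme: 150 nM purified human 12hLO, 15 min compound preincubation; 25 mM Hepes pH 7.0, room temperature.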
# ALDH1A1 block: qHTS Assay for Inhibitors of Aldehyde Dehydrogenase 1 (ALDH1A1). Aldehyde dehydrogenase 1A1 (Homo sapiens), P00352. Purified ALDH1A1, NADH fluorescence, propionaldehyde substrate. Potency, µM (top dose mostly 75.3 µM), without a hit: top-dose activity, negative = inhibition, usual class: inhibitors. 220,000 tested, 7.3% active; active = well fitted inhibition curve with a large enough effect, not every such curve was filed as active; inconclusive = small, poorly fitted or top-dose-only effect, or another doubt; inactive = no such curve, though single readings can be large or run the other way;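 note: potency is the fitted concentration of half-maximal effect; plate controls were no enzyme wells and a reference inhibitor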
# IMPase inh: qHTS Assay for Identifying the Cell-Membrane Permeable IMPase Inhibitors; Inositol monophosphatase 1 (Rattus norvegicus), P97697; inhibition (IP1 accumulation), % at 46.1 µM; 120,000 tested, under 10 active; CHO-M1 cells, IP1 accumulation, HTRF TR-FRET ratio; active = well fitted curve in the direction sought with a large enough effect in the signal ratio, not every such curve was filed as active; inconclusive = small, poorly fitted or top-dose-only effect, or a change in a side signal; inactive = no such curve, though single readings can be large or run the other way; the % refers to the signal ratio;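 note: cells stimulated with carbachol in lithium chloride buffer; plate controls were DMSO basal wells for no effect and reference inhibitor wells for full effect; higher means more IMPase inhibition seen as more IP1 and lower FRET ratio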
# Target sequence (P97697 whole entry, looked up): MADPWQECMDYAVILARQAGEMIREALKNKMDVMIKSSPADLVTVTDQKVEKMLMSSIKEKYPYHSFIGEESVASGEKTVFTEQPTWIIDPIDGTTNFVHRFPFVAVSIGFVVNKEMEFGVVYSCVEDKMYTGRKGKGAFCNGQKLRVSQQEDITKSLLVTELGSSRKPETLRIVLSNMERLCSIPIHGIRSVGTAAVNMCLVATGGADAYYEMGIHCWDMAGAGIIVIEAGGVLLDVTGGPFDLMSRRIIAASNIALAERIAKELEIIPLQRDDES
#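 CHO-M1 cells (CHO stably expressing M1 receptor), compound up to 46 uM final, stimulated with carbachol (50 uM as added) in buffer with 50mM LiCl, pH 7.4, 30 min at 37C. Cytosolic IP1 read by TR-FRET; AC50 from Hill fits.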
# * = called active by the depositor; ? = inconclusive; / = no result given; [ ] = remark or other dose. Unless noted, calls come from the whole dose curve; as a rule, active = well fitted curve in the direction sought with a large enough effect; inconclusive = small, poorly fitted or top-dose-only effect, or another doubt; inactive = no such curve, though single readings can be large; an effect the other way counts as inactive or inconclusive. Unless noted, % is set by controls: 0 for no effect and ±100 for the full control effect.
SMILES,IMPase Li inh,PNC assembly inh,HPGD inh,12-hLO inh,ALDH1A1 block,IMPase inh
CC(C)C(=O)NC(=S)Nc1ccccn1,/,-12,/,-6%,?,4
COc1cc(/C=C2\SC(=O)N(Cc3ccc(Cl)cc3)C2=O)cc([N+](=O)[O-])c1O,21%,/,/,/,2.5µM*,/
COc1ccc(OC)c(C2C3CN(C(C)C)CC=C3C(C#N)=C(N)C2(C#N)C#N)c1 (stereo unspecified),4%[38.3 µM],-8,?,-14%,?,-5
COC(=O)c1ccc(C(NC(=O)OCc2ccccc2)/C(=C/[C@@H](C)C(=O)NCCF)c2cccnc2)cc1 (stereo partly specified),-4%,/,-16%,-5%,9%,/
Cc1cc(C(F)(F)F)nn1Cc1n[nH]c(=S)n1-c1ccc(Cl)cc1,17%[38.3 µM],6,-9%,-4%,6%,0
COc1ccc(CCNC(=S)Nc2cccc(C)c2)cc1,33%[38.3 µM],-15,-6%,-15%,-13%,-6
O=C(Nc1ccc2c(c1)OCCO2)c1cc(-c2ccccn2)nc2ccc(Br)cc12,13µM*,/,/,/,5%,/
Cc1ccccc1NC(=O)CSc1n[nH]c(-c2ccco2)n1,8%,/,/,/,-3%,/
Cn1cc(C(=O)NCc2cccs2)c(=O)c2cc(S(=O)(=O)N3CCCC3)ccc21,-6%,-4,-8%,2%,4.5µM*,/
Cc1ccc2nsnc2c1S(=O)(=O)N1CCN(Cc2ccc3c(c2)OCO3)CC1,18%,-9,-9%,-4%,0%,3
CCOc1ccc(C(=O)NC(=S)Nc2ccccc2OC)cc1[N+](=O)[O-],14%,-17,-9%,0%,8.9µM*,/
N[C@@H]1CCN(O)C1=O,-6%,/,-2%,0%,0%,-8
O=C(O)Cn1cc(/C=C2\SC(=O)N(c3ccccc3)C2=O)c2ccccc21,5%,/,/,/,22µM*,/
CC(C)=CCC[C@](C)(O)C1CC=C(C)CC1 (stereo partly specified),2%,/,-8%,-4%,-13%,/
COC(=O)c1ccc(C23CC2(C(NP(=O)(c2ccccc2)c2ccccc2)c2ccccc2)C3)cc1 (stereo unspecified),9%,/,-19%,-12%,32µM*,/
CCC/C=C(\CCC)C(NC(=O)c1ccc(C(F)(F)F)cc1)c1ccccc1 (stereo unspecified),20%,/,-16%,3%,-2%,/
COCCNC(=O)c1cn(C)c2ccccc2c1=O,-7%,/,/,/,3.5µM*,/
C/C(=C(\C#N)C(=O)NC1CCCCC1)N(C)C,0%[38.3 µM],78,16µM*,5%,-8%,-5
CCOc1ccc(/C=C2/SC(=O)NC2=S)cc1,8%,-21,13µM*,-30%,?,/
Cc1cccc(NC(=O)c2cc(NC(=O)c3ccco3)ccc2Cl)n1,4%[38.3 µM],-110*,-7%,-2%,-13%,5
O=C(c1cccc(Br)c1)N1CCCC1,6%[38.3 µM],12,18µM*,-2%,9%,-5
CNC(=O)CN(Cc1ccccc1)S(=O)(=O)c1ccccc1,-14%[38.3 µM],-16,-3%,0%,-22%,6
COc1cccc(-n2c(SC3CCOC3=O)nc3ccccc3c2=O)c1 (stereo unspecified),1%,-100*,-13%,0%,-8%,14
Cc1c(C(=O)OCc2ccccc2)[nH]c2c1C(=O)CC(c1ccco1)C2 (stereo unspecified),36%[38.3 µM],-82*,-28%,-10%,8.9µM*,6
Oc1ccc(C(=S)N2CCN(c3cccc(Cl)c3)CC2)cc1,16%,/,/,/,7.9µM*,/
SMILES,IMPase Li inh,PNC assembly inh,HPGD inh,12-hLO inh,ALDH1A1 block,IMPase inh
CNC(=O)NC(=O)COC(=O)c1ccc(-n2c(C)ccc2C)cc1,/,-115*,/,-2%,-6%,6
COc1ccc(-c2nnnn2-c2ccccc2OC)cc1,29%,56,1%,-5%,7.9µM*,15
COc1ccc(-c2cc(C(F)(F)F)nc(SCCC(=O)Nc3c(C)cccc3C)n2)cc1,/,/,/,/,/,5
O=C(N/N=C/c1c(F)cccc1Cl)c1ccc(Cn2cc(Br)cn2)o1,-5%,-114*,-19%,-2%,-5%,/
CCCCn1c(CN2CCN(C(=O)c3ccco3)CC2)nc2c1c(=O)n(C)c(=O)n2C,4%,-2,-7%,0%,22µM*,-7
CCCn1c(-c2ccc(F)cc2)nc2c(NC3CCN(Cc4ccccc4)CC3)nc(C)nc21,6%,/,?,-8%,?,/
C=CCn1c(SCC(=O)c2cccs2)nc2sc(C)c(C)c2c1=O,17%,?,-18%,0%,8%,12
COc1ccc(-n2c(=S)[nH]c3cc(C(=O)Nc4ccccc4OC)ccc3c2=O)cc1,2%,?,-13%,-1%,16µM*,?
Cc1c(NC(=O)c2sc3ccccc3c2Cl)cccc1-c1nc2ccccc2o1,/,/,/,/,/,-2
CCn1c(Cc2ccccc2)nnc1SCC(=O)Nc1cc(C)on1,31%[38.3 µM],-107*,-10%,-1%,7%,10
CCC[C@H](N[C@@H](C)C(=O)N1[C@@H]2CCCC[C@H]2C[C@H]1C(=O)O)C(=O)OCC,5%,/,-16%,-4%[0.00818 µM],7%,/
O=C(CN(c1cccc(Br)c1)S(=O)(=O)c1ccccc1)N1CCc2ccccc2C1,/,/,/,/,/,5
CCN(CC)c1ccc(NC(=O)Nc2ccccc2C(F)(F)F)cc1,1%[38.3 µM],8,-8%,-18%,4µM*,3
Cc1cc(C)c(/C=N/n2c(C)cc(C)c(C#N)c2=O)c(C)c1,-1%,37,-10%,8%,10%,/
Cc1cc(C)cc(N(CC(=O)NCC2CCCO2)C(=O)CCC(=O)Nc2cc(C)on2)c1 (stereo unspecified),-7%[38.3 µM],-82*,-4%,-1%,1%,4
O=C(NCCc1c[nH]c2ccccc12)c1cncc(Br)c1,-9%,/,/,/,?,/
